From PubChem BioAssay (EPA / NIEHS) come the findings set out here.

What is called AC50 is the concentration giving half of the maximal activity seen.

For test [1], the target named is Estrogen-related receptor gamma (Homo sapiens) (UniProt P62508). Briefly: ATG_ERRg_TRANS: Attagene TRANS-FACTORIAL HepG2 Assay for human Estrogen-Related Receptor gamma (ERRg) (AID 2282977; active = hit-call score of the fitted dose curve at least 0.9, where 1 is the maximum;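 note: hits increase reporter signal over DMSO so potencies reflect activators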). The note with it: HepG2 Attagene TRANS reporter, ERRg transactivation. In short, it runs like this:
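Transfect HepG2 with multiple GAL4-UAS reporter transcription units; dose chemicals 24 h; isolate RNA, reverse-transcribe with oligo(dT), PCR-amplify, label with 6-FAM, digest with HpaI; size fragments by capillary electrophoresis. DMSO serves as negative control.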

Test [2] has as its target Bile acid receptor (Homo sapiens) (UniProt Q96RI1). Briefly: ATG_FXR_TRANS: Attagene TRANS-FACTORIAL HepG2 Assay for Farnesoid X Receptor (FXR) (AID 2282979; active = hit-call score of the fitted dose curve at least 0.9, where 1 is the maximum;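 note: hits raise reporter mRNA above DMSO so AC50 marks FXR activation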). The note with it: HepG2 Attagene TRANS FXR-GAL4 reporter transcription. The method in brief:
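Reporter transcripts from transfected HepG2 cells were measured 24 h after dosing, using RT-PCR with capillary electrophoresis of 6-FAM-labelled fragments. The read-out reflects activity of exogenous FXR-Gal4 chimera on GAL4-UAS units, with induction relative to DMSO.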

Test [3] deals with Transcriptional activator Myb (Homo sapiens) (UniProt P10242). Briefly: ATG_Myb_CIS: Attagene CIS-FACTORIAL HepG2 Assay for human Myeloblastosis (Myb) Proto-Oncogene Transcription Factor (AID 2282986). The note with it: HepG2 Attagene CIS-FACTORIAL Myb reporter transcription; actives raise or lower the signal. The method in brief:
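Fluorescence signals from capillary electrophoresis of RT-PCR-amplified reporter cDNA give the read-out. Cells: HepG2 transfected with multiple cis-regulated reporter units. Exposure lasts 24 hours; DMSO defines baseline for gain or loss of signal.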

Test [4] in a line: ATG_NFI_CIS: Attagene CIS-FACTORIAL HepG2 Assay for human Nuclear Factor I (NFI) (AID 2282989). The note with it: HepG2 cis-regulatory reporter, NFI response element transcription; actives raise or lower the signal. In short, it runs like this:
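Endogenous TF activity in HepG2 cells transiently transfected with cis-element-driven multiplexed reporter units, read 24 h after dosing. Reporter mRNA quantified by RT-PCR, 6-FAM labelling, HpaI digestion and capillary electrophoresis; bidirectional fit versus DMSO.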

The target of test [5] is Myc proto-oncogene protein (Homo sapiens) (UniProt P01106). Briefly: ATG_Myc_CIS: Attagene CIS-FACTORIAL HepG2 Assay for human Myelocytomatosis (Myc) Proto-Oncogene Transcription Factor (AID 2282990). Conditions: HepG2, Attagene cis-reporter transcription factor activity; actives raise or lower the signal. In short, it runs like this:
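HepG2 cells transiently transfected with multiple cis-promoter-driven reporter transcription units, so endogenous TF activity is read. After 24 h compound exposure, reporter mRNA was quantified by RT-PCR, 6-FAM labelling, HpaI digestion and capillary electrophoresis; bidirectional fit versus DMSO.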

A short description of test [6]: ATG_NF_kB_CIS: Attagene CIS-FACTORIAL HepG2 Assay for human Nuclear Factor Kappa B (NF-kB) (AID 2282991). The note with it: HepG2 Attagene cis-factorial NF-kB reporter mRNA; actives raise or lower the signal. In short, it runs like this: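 HepG2, transient multi-reporter transfection, cis promoter elements (endogenous TFs). 24 h exposure. Total RNA → RT → PCR → 6-FAM label → HpaI → CE. Gain/loss vs DMSO.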

Test [7] in a line: ATG_NRF2_ARE_CIS: Attagene CIS-FACTORIAL HepG2 Assay for human Nuclear Factor Erythroid 2 Related Factor 2 (NFR2) response to Antioxidant Response Elements (ARE) (AID 2282992).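 For AC50: reporter mRNA level measured by RT-PCR and capillary electrophoresis fluorescence.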 The note with it: HepG2 Attagene ARE/NRF2 reporter, transcription factor activity; actives raise or lower the signal. The method in brief:
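Transient MRTU transfection of HepG2; 24 h compound exposure; TriZol RNA, RT with oligo(dT), PCR, 6-FAM primer extension, HpaI cut, CE. Bidirectional fit vs DMSO.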

Test [8] is described as follows: ATG_Oct_MLP_CIS: Attagene CIS-FACTORIAL HepG2 Assay for human Octamer-Binding Transcription Factor (Oct) (AID 2282993). The note with it: HepG2 Attagene cis-factorial Oct reporter, mRNA; actives raise or lower the signal. In short, it runs like this:
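HepG2 cells transiently transfected with cis-element-driven reporter transcription units (endogenous TF activity); 24 h compound exposure. Reporter mRNA quantified by RT-PCR, 6-FAM labelling, HpaI digestion and capillary electrophoresis; bidirectional fit versus DMSO baseline.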

Test [9] deals with Glucocorticoid receptor (Homo sapiens) (UniProt P04150). Briefly: ATG_GR_TRANS: Attagene TRANS-FACTORIAL HepG2 Assay for human Glucocorticoid Receptor (GR) (AID 2282978; active = hit-call score of the fitted dose curve at least 0.9, where 1 is the maximum;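 note: activators score as hits since higher reporter transcript over DMSO is fitted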). The note with it: HepG2 Attagene TRANS GR reporter, mRNA transcription. In short, it runs like this:
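Measurement of GAL4-UAS-driven reporter mRNA in human HepG2 liver cells 24 h post-dosing, using RT-PCR with fluorescent labelling and capillary electrophoresis; the transfected constructs report exogenous NR-GAL4 chimera activity, fitted upward against DMSO.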

In test [10] the target is Oxysterols receptor LXR-alpha (Homo sapiens) (UniProt Q13133). Briefly: ATG_LXRa_TRANS: Attagene TRANS-FACTORIAL HepG2 Assay for human Liver X Receptor alpha (LXRa) (AID 2282980; active = hit-call score of the fitted dose curve at least 0.9, where 1 is the maximum). The note with it: HepG2 Attagene TRANS reporter, LXRa transactivation. In short, it runs like this:
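Chemical-induced reporter mRNA measured by RT-PCR with fluorescent labelling and capillary electrophoresis after 24 h dosing of transiently transfected HepG2 cells expressing exogenous NR-Gal4 chimeras; increases scored against DMSO baseline.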

The target in test [11] is Oxysterols receptor LXR-beta (Homo sapiens) (UniProt P55055). Briefly: ATG_LXRb_TRANS: Attagene TRANS-FACTORIAL HepG2 Assay for human Liver X Receptor beta (LXRb) (AID 2282981; active = hit-call score of the fitted dose curve at least 0.9, where 1 is the maximum). The note with it: HepG2 Attagene TRANS GAL4-LXRb reporter, mRNA. The method in brief: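 In this TRANS format, exogenous chimeric NR-Gal4 protein activity, not endogenous factors, drives reporter expression in transfected human HepG2 cells. Exposure lasted 24 h; reporter mRNA was read by fluorescent capillary electrophoresis.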

Test [12] is described as follows: ATG_M_32_TRANS: Attagene TRANS-FACTORIAL HepG2 Assay for M32 Transcription Factor (Internal Marker) (AID 2282984; active = hit-call score of the fitted dose curve at least 0.9, where 1 is the maximum;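 for outcome: transcript level of a background control reporter unit measured by RT-PCR and capillary electrophoresis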). The note with it: HepG2 Attagene TRANS M32 internal marker reporter. The method in brief:
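Human hepatoma HepG2, transient MRTU transfection, 24 h treatment. RNA → RT-PCR → fluorescent primer extension → HpaI digest (2 h, 37 C) → CE. Positive-direction fit vs DMSO.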

Test [13] concerns the target Nuclear respiratory factor 1 (Homo sapiens) (UniProt Q16656). Briefly: ATG_NRF1_CIS: Attagene CIS-FACTORIAL HepG2 Assay for human Nuclear Respiratory Factor 1 (NRF1) Orphan Gene (AID 2282987). Conditions: HepG2 NRF1 cis-element reporter, Attagene multiplex; actives raise or lower the signal. In short, it runs like this: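 Transcriptional reporter readout, one component of a 52-endpoint multiplexed HepG2 panel. Exposure 24 h; mRNA detected via RT-PCR and fluorescent capillary electrophoresis; fitting in both directions against DMSO.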

For test [14], the target named is Cellular tumor antigen p53 (Homo sapiens) (UniProt P04637). Briefly: ATG_p53_CIS: Attagene CIS-FACTORIAL HepG2 Assay for human p53 Transcription Factor (AID 2282994). The note with it: HepG2 p53 cis-element reporter, Attagene mRNA; actives raise or lower the signal. In short, it runs like this: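 HepG2, transient MRTU transfection (cis promoter elements, endogenous TFs); 24 h dosing; RNA isolation, RT-PCR, 6-FAM primer extension, HpaI digest, CE fluorescence; bidirectional fit vs DMSO.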

The target in test [15] is Nuclear receptor subfamily 4 group A member 2 (Homo sapiens) (UniProt P43354). Briefly: ATG_NURR1_TRANS: Attagene TRANS-FACTORIAL HepG2 Assay for human Nuclear Receptor Related Protein 1 (NURR1) (AID 2282985; active = hit-call score of the fitted dose curve at least 0.9, where 1 is the maximum). Conditions: HepG2 Attagene TRANS reporter, mRNA readout. The method in brief: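 After 24 h chemical dosing, total RNA from transiently transfected HepG2 cells was reverse-transcribed and reporter cDNA PCR-amplified, FAM-labelled and analysed by capillary electrophoresis. Activity fitted in positive direction, DMSO as negative control.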

Test [16] in a line: BSK_3C_TissueFactor: BioMAP Diversity Plus: 3C Assay for Tissue Factor Biomarker Activity (AID 2282997). The note with it: BioMAP 3C HUVEC, tissue factor biomarker readout; actives raise or lower the signal. In short, it runs like this: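 Dosing of human umbilical vein endothelial cells preceded a 24 h incubation. Tissue Factor was then read by ELISA, with increases and decreases both scored relative to DMSO controls.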

Test [17] in a line: BSK_3C_uPAR: BioMAP Diversity Plus: 3C Assay for Urokinase-type plasminogen activator receptor (uPAR) Biomarker Activity (AID 2282998). Conditions: BioMAP 3C HUVEC, uPAR biomarker ELISA; actives raise or lower the signal. In short, it runs like this: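 Primary human umbilical vein endothelial cells, 3C system; surface uPAR measured by ELISA 24 h after dosing. Cytotoxicity via SRB total protein in parallel cultures; bidirectional fit against DMSO.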

Test [18] deals with Hepatocyte nuclear factor 4-alpha (Homo sapiens) (UniProt P41235). Briefly: ATG_HNF4a_TRANS: Attagene TRANS-FACTORIAL HepG2 Assay for human Hepatocyte Nuclear Factor 4 alpha (HNF4a) (AID 2282982; active = hit-call score of the fitted dose curve at least 0.9, where 1 is the maximum). Conditions: HepG2 HNF4a transactivation reporter, mRNA readout. In short, it runs like this: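 Cells used were human HepG2, transiently carrying GAL4-UAS reporter units read out against exogenous NR-GAL4 chimeras. Reporter transcript levels after 24 h dosing were quantified by fluorescent RT-PCR and capillary electrophoresis.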

Test [19] in a line: ATG_M_06_TRANS: Attagene TRANS-FACTORIAL HepG2 Assay for M06 Transcription Factor (Internal Marker) (AID 2282983; active = hit-call score of the fitted dose curve at least 0.9, where 1 is the maximum). The note with it: HepG2 Attagene TRANS M06 internal marker reporter. In short, it runs like this: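 Cells: HepG2, transient multi-reporter transfection. Exposure: 24 h. Detection: RT-PCR, 6-FAM labelling, HpaI digestion (2 h, 37 °C), capillary electrophoresis. Baseline: DMSO.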

Each structure is given as a SMILES string. Results filed as inconclusive are left out. Calls of active or inactive are those of the source. Rule for the calls, unless noted: active = hit-call score of the fitted dose curve at least 0.9, where 1 is the maximum; inactive = score below 0.9.

Sequence of Oxysterols receptor LXR-alpha (Homo sapiens) (Q13133 whole entry, looked up, the tested form may be a part): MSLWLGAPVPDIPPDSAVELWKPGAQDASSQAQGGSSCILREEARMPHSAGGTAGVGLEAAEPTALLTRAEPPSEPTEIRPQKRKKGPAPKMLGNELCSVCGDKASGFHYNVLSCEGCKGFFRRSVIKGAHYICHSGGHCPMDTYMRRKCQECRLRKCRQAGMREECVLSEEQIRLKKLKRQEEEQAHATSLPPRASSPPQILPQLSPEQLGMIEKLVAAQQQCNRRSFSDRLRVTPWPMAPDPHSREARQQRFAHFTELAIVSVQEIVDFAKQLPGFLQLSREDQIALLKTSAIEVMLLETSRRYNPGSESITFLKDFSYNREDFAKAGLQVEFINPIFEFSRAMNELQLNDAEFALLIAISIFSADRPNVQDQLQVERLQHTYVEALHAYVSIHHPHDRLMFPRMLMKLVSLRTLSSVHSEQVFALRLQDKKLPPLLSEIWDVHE
Sequence of Oxysterols receptor LXR-beta (Homo sapiens) (P55055 whole entry, looked up, the tested form may be a part): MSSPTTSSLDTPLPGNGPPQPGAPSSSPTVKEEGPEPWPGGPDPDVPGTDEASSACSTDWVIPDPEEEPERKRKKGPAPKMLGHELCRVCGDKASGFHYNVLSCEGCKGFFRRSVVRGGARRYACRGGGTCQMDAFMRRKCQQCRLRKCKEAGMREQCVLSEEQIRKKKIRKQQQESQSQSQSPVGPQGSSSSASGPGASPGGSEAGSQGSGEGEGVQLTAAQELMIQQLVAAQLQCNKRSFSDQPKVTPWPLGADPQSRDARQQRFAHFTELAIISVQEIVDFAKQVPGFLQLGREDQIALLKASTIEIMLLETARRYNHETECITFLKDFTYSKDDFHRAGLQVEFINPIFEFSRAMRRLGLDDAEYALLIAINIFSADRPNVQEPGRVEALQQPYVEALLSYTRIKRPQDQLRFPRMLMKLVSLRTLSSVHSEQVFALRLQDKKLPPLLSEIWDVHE
Sequence of Nuclear receptor subfamily 4 group A member 2 (Homo sapiens) (P43354 whole entry, looked up): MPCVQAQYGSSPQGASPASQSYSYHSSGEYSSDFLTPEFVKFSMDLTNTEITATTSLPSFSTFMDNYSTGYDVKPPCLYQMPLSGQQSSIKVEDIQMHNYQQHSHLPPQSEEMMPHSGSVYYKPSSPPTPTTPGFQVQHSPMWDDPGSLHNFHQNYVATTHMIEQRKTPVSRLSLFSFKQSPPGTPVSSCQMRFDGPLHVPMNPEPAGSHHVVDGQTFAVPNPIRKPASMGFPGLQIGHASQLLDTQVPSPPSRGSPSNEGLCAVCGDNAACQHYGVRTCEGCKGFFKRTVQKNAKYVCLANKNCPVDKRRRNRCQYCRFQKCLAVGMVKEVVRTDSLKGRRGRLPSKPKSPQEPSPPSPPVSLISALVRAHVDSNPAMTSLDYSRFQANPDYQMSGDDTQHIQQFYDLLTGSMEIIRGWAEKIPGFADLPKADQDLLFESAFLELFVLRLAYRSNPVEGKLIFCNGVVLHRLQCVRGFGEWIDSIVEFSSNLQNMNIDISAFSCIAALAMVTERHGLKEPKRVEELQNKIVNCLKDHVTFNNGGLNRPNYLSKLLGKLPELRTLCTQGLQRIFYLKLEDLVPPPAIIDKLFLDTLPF
Sequence of Cellular tumor antigen p53 (Homo sapiens) (P04637 whole entry, looked up): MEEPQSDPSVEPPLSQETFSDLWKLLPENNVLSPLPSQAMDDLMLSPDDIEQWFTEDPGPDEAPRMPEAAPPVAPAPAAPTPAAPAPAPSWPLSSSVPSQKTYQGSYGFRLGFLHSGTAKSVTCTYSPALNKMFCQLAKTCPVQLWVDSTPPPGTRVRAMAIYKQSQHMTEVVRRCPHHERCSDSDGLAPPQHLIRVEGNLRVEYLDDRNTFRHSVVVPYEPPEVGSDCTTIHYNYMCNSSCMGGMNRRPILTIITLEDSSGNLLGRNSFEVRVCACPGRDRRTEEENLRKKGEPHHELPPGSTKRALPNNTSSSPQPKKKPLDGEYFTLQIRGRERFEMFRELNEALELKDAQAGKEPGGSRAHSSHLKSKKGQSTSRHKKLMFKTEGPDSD
Sequence of Glucocorticoid receptor (Homo sapiens) (P04150 whole entry, looked up, the tested form may be a part): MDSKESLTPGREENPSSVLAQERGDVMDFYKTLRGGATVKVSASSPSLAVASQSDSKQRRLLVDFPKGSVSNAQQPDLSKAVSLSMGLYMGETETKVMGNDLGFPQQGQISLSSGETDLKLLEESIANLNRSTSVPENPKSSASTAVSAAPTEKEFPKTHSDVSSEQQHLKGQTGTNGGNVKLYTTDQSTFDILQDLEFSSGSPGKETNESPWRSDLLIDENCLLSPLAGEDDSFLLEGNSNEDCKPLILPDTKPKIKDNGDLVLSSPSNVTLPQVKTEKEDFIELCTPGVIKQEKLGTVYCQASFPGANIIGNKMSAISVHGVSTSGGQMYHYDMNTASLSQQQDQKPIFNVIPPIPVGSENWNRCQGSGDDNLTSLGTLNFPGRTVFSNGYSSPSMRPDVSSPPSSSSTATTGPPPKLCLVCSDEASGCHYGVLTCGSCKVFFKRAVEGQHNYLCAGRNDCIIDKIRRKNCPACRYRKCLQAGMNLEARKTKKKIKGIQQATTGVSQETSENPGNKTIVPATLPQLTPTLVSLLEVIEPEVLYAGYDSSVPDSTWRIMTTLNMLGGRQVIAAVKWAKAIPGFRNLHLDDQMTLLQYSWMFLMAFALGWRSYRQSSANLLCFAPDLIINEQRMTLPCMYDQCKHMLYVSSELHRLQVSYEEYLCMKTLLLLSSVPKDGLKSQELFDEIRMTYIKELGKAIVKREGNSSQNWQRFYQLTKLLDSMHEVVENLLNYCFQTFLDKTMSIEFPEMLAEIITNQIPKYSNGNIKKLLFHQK
Sequence of Estrogen-related receptor gamma (Homo sapiens) (P62508 whole entry, looked up, the tested form may be a part): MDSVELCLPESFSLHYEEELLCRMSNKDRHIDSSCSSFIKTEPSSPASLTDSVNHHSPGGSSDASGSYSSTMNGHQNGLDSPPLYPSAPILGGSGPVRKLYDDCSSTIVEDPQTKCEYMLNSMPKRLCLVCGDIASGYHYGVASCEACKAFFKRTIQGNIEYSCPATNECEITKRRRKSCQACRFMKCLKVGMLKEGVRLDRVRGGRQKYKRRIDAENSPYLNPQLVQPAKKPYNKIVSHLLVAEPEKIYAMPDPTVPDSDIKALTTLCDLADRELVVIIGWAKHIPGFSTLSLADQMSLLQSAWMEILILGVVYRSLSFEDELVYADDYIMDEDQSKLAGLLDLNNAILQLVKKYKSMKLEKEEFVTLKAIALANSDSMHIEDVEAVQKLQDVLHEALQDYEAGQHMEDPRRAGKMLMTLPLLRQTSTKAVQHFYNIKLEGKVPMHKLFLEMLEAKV
Sequence of Hepatocyte nuclear factor 4-alpha (Homo sapiens) (P41235 whole entry, looked up, the tested form may be a part): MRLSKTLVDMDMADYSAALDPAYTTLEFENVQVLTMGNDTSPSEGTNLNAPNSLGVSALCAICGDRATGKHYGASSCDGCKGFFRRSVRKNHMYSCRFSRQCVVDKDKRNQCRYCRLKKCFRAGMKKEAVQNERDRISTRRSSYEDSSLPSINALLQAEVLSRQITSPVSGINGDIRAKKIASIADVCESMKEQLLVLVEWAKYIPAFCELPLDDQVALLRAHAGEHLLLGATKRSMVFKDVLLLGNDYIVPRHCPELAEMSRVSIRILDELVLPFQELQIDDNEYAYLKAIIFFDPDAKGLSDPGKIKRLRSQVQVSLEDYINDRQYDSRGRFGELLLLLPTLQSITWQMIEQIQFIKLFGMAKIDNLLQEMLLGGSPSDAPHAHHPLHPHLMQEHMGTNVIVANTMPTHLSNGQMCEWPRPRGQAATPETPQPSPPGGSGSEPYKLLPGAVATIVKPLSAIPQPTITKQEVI
Sequence of Bile acid receptor (Homo sapiens) (Q96RI1 whole entry, looked up, the tested form may be a part): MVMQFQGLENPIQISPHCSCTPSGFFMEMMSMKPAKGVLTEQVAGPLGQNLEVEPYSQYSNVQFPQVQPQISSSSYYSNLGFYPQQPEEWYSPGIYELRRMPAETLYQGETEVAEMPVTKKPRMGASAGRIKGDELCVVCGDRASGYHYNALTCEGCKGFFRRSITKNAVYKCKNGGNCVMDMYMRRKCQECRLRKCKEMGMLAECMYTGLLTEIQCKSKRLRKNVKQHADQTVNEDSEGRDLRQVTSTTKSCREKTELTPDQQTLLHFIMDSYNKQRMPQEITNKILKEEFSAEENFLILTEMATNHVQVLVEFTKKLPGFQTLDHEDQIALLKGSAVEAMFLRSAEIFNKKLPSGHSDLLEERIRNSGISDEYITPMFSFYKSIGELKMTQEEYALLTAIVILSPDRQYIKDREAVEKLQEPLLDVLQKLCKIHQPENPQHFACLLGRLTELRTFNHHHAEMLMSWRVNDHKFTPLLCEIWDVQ
Sequence of Myc proto-oncogene protein (Homo sapiens) (P01106 whole entry, looked up): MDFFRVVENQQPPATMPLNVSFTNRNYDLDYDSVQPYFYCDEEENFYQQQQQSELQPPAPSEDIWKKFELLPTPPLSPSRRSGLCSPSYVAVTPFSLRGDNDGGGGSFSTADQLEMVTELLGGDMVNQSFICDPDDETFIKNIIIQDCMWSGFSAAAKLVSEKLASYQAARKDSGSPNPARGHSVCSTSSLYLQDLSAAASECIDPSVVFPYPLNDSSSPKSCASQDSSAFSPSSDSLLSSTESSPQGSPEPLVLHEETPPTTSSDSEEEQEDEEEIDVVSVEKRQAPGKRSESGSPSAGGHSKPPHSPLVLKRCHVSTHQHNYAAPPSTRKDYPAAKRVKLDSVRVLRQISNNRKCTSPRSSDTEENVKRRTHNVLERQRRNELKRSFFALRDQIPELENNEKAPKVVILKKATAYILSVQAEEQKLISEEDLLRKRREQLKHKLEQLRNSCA

For the molecule `O=C1CCCN1C1CCCCC1`, the result in [1], in test [2], in test [3], in [4], in test [5] and in test [6] was inactive. Besides, the molecule was classed as inactive in test [7] and in test [8].

Consider `CC(C)(C)C1CCC(=O)CC1`, for which the outcome in [9], in [2], in test [10], in test [11], in test [12] and in test [3] was inactive. Also, the molecule was called inactive in [13], in test [4], in test [5], in [6], in test [7] and in test [14]. Besides, the AC50 in [8] is 145 µM (active).

For `O=C(O)C(F)(F)C(F)(F)C(F)(F)C(F)(F)C(=O)O`, the molecule was classed as inactive in [1], in test [2], in test [15], in test [3], in test [13] and in test [4]. Further, the call in [5], in test [6], in [7], in test [14], in [16] and in test [17] was inactive.

`O=C(OCc1ccccc1)c1ccc(O)cc1`: the molecule was classed as inactive in test [9], in test [2], in test [10], in test [11], in [3] and in test [13]. The molecule was classed as inactive in test [4], in test [5] and in test [14]. In addition, the values for the AC50 in test [15] and in test [7] were 158 µM (active) and 64.4 µM (active), respectively.

As to `C/C=C/C=C/CCCCCCCO`, the molecule was called inactive in test [9], in test [2], in test [10], in test [11], in test [18] and in test [15]. Moreover, the call in test [3], in [4], in test [5], in test [6], in test [8] and in [14] was inactive. Besides, the AC50 is 100 µM (active) in [12] and 45.6 µM (active) in [7].

As to `CCc1cccc(CC)c1`, the result in test [9], in [2], in [10], in test [19], in [3] and in [13] was inactive. The outcome in test [4], in [5], in test [7], in test [8] and in [14] was inactive.

On to `CC1(C)[C@@H]2CC[C@@]1(C)C(=O)C2`, for which the call in [1], in test [12], in test [15], in [3], in test [4] and in test [5] was inactive. Besides, the call in [6], in test [7], in test [8] and in test [14] was inactive.

For `c1ccc(-c2nc3ccccc3[nH]2)cc1`, the result in test [9], in test [2], in [10], in test [11], in [18] and in test [12] was inactive. Also, the molecule was called inactive in test [3], in test [13], in [4], in test [6], in [8] and in test [14]. Besides, the concentration at half-maximal activity (AC50) in [5] is 26.1 µM (active).

Turning to `CCc1cccc(C)c1N(C(=O)CS(=O)(=O)O)C(C)COC` (stereo unspecified), the outcome in [9], in [2], in test [10], in test [18], in test [19] and in [12] was inactive. Also, the result in test [3], in [13], in [4], in test [5], in test [6] and in test [7] was inactive. The molecule was called inactive in test [8], in test [14], in test [16] and in [17].

In the case of `CCCCCOC(=O)CCCCC`, the result in [1], in test [10], in [3], in [13], in test [4] and in test [5] was inactive. Also, the result in [6], in test [7], in [8] and in test [14] was inactive.

In the case of `CCC1COC(=O)O1` (stereo unspecified), the result in [9], in test [2], in test [10], in test [11], in test [19] and in test [12] was inactive. The outcome in test [3], in test [13], in [4], in test [5], in test [7] and in test [8] was inactive. Further, in test [14], the result was inactive.
